According to the supplement of paper PMC8866396:
± gives the standard deviation of the averaged measurements.

tested on: IL-6-GFP PC-9; experiment: cell viability (CCK-8 OD) relative to DMSO control (fraction of control); higher = more viable cells; conditions: compound concentration: 10 uM; treatment time: 48 h
How it was run: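 PC-9 and PC-9GR lung cancer cells expressing lentiviral IL-6-GFP were plated at 3000 cells/well in 96-well plates and treated for 48 h with each library compound at a final 10 μM. Viability was determined by CCK-8 absorbance as a ratio of each well's optical density to the vehicle control well.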

Row | Structure (SMILES) | cell viability
1 | COC(=O)c1cc(OC)c2c(c1-c1c(C(=O)OC)cc(OC)c3c1OCO3)OCO2 [Bifendate] | 1.25 ± 0.027
2 | CCCCCOC(=O)Nc1nc(=O)n(C2OC(C)C(O)C2O)cc1F (centres undefined) [Capecitabine] | 0.459 ± 0.015
3 | O=C(CCCCCCC(=O)Nc1ccccc1)NO [Vorinostat (SAHA, MK0683)] | 0.418 ± 0.095
4 | CCN(CC)CCNC(=O)c1c(C)[nH]c(/C=C2\C(=O)Nc3ccc(F)cc32)c1C.O=C(O)CC(O)C(=O)O [Sunitinib Malate] | 0.453 ± 0.52
5 | CC(CCC(=O)NCCS(=O)(=O)O)C1CCC2C3C(O)CC4CC(O)CCC4(C)C3CCC12C (centres undefined) [Tauroursodeoxycholic Acid (TUDCA)] | 1.24 ± 0.23
6 | Cc1nnc(C(C)C)n1C1CC2CCC(C1)N2CCC(NC(=O)C1CCC(F)(F)CC1)c1ccccc1 (centres undefined) [Maraviroc] | 0.945 ± 0.17
7 | CC1(C)OC2CC3C4CCC5=CC(=O)C=CC5(C)C4(F)C(O)CC3(C)C2(C(=O)CO)O1 (centres undefined) [Triamcinolone Acetonide] | 0.9016 ± 0.0065
8 | CC12CCC(=O)C=C1CCC1C2C(O)CC2(C)C1CCC2(O)C(=O)CO (centres undefined) [Hydrocortisone] | 0.995 ± 0.24
9 | CC(C)C(=O)OCC(=O)C12OC(C3CCCCC3)OC1CC1C3CCC4=CC(=O)C=CC4(C)C3C(O)CC12C (centres undefined) [Ciclesonide] | 0.894 ± 0.16
10 | Nc1c(CC(=O)[O-])cccc1C(=O)c1ccc(Br)cc1.[Na+] [Bromfenac Sodium] | 1 ± 0.14
11 | Cn1c(=O)cc(N2CCCC(N)C2)n(Cc2ccccc2C#N)c1=O (centres undefined) [Alogliptin] | 1.29 ± 0.11
12 | CNC(=O)c1cc(Oc2ccc(NC(=O)Nc3ccc(Cl)c(C(F)(F)F)c3)c(F)c2)ccn1.O [Regorafenib Monohydrate] | 0.21 ± 0.28
13 | O=NN(CCCl)C(=O)NCCCl [Carmustine] | 1.26 ± 0.063
14 | O=C(O)C1CSCN1 (centres undefined) [Timonacic] | 1.01 ± 0.15
15 | CC/C(=C(\c1ccccc1)c1ccc(OCCN(C)C)cc1)c1ccccc1.O=C(O)CC(O)(CC(=O)O)C(=O)O [Tamoxifen] | 0.589 ± 0.053
16 | O=C(O)COC(=O)Cc1ccccc1Nc1c(Cl)cccc1Cl [Aceclofenac] | 1.1 ± 0.052
17 | CC(=O)c1c(C)c2cnc(Nc3ccc(N4CCNCC4)cn3)nc2n(C2CCCC2)c1=O.O=S(=O)(O)CCO | 0.811 ± 0.26
18 | CCC(C)C(=O)OC1CC(O)C=C2C=CC(C)C(CCC(O)CC(O)CC(=O)O)C21 (centres undefined) [Pravastatin] | 0.999 ± 0.22
19 | Cc1coc2c1C(=O)C(=O)c1c-2ccc2c1CCCC2(C)C [Tanshinone IIA] | 0.705 ± 0.19
20 | Cc1nc(Nc2ncc(C(=O)Nc3c(C)cccc3Cl)s2)cc(N2CCN(CCO)CC2)n1.Cl [Dasatinib hydrochloride] | 0.438 ± 0.063

Row | Structure (SMILES) | cell viability
21 | CC(C)=CCC/C(C)=C/CC/C(C)=C/CCC(=O)OC/C=C(\C)CCC=C(C)C [Gefarnate] | 1.06 ± 0.17
22 | COC1CC2CCC(C)C(O)(O2)C(=O)C(=O)N2CCCCC2C(=O)OC(C(C)CC2CCC(OCCO)C(OC)C2)CC(=O)C(C)/C=C(\C)C(O)C(OC)C(=O)C(C)CC(C)/C=C/C=C/C=C/1C (centres undefined) [Everolimus (RAD001)] | 0.66 ± 0.29
23 | CC1(C)C2CCC1(C)C(O)C2 (centres undefined) [Borneol] | 0.778 ± 0.016
24 | OCC1OC(c2ccc(F)c(Cc3cc4ccccc4s3)c2)C(O)C(O)C1O (centres undefined) [Ipragliflozin (ASP1941)] | 1.06 ± 0.12
25 | CCCCOc1ccc(CC(=O)NO)cc1 [Bufexamac] | 0.928 ± 0.073
26 | COC1OC2OC3(C)CCC4C(C)CCC(C1C)C24OO3 (centres undefined) [Artemether] | 1.29 ± 0.052
27 | Cc1ccc(C(C)C)cc1 [p-Cymene] | 1.249 ± 0.011
28 | CCOc1ccccc1OCCNC(C)Cc1ccc(OC)c(S(N)(=O)=O)c1 (centres undefined) [Tamsulosin] | 1.316 ± 0.0058
29 | CC(=O)c1c(C)c2cnc(Nc3ccc(N4CCNCC4)cn3)nc2n(C2CCCC2)c1=O.Cl | 0.694 ± 0.11
30 | CCN(CC)Cc1cc(Nc2ccnc3cc(Cl)ccc23)ccc1O.Cl.Cl.O.O [Amodiaquine dihydrochloride dihydrate] | 0.756 ± 0.039
31 | CC(=O)Nc1ccc(OC(=O)c2ccccc2OC(C)=O)cc1 [Benorylate] | 1.13 ± 0.046
32 | CC1CC2C3CC(F)C4=CC(=O)C=CC4(C)C3(F)C(O)CC2(C)C1(OC(=O)c1ccco1)C(=O)SCF (centres undefined) [fluticasone furoate] | 0.961 ± 0.27
33 | Cc1ccc(-c2ncc(Cl)cc2-c2ccc(S(C)(=O)=O)cc2)cn1 [Etoricoxib] | 1.21 ± 0.029
34 | Nc1n[n+]([O-])c2ccccc2[n+]1[O-] [Tirapazamine] | 0.676 ± 0.12
35 | CCOc1cc2ncc(C#N)c(Nc3ccc(OCc4ccccn4)c(Cl)c3)c2cc1NC(=O)/C=C/CN(C)C [Neratinib (HKI-272)] | 0.506 ± 0.052
36 | CCOc1ccc(Cc2cc(C3OC(CO)C(O)C(O)C3O)ccc2Cl)cc1 (centres undefined) [Dapagliflozin] | 1.74 ± 0.67
37 | C/C=C1/C2C=C(C)CC1(N)c1ccc(=O)[nH]c1C2 (single isomer, unassigned; (-)) [(-)-Huperzine A (HupA)] | 1.29 ± 0.053
38 | CC(C)c1c(C(=O)Nc2ccccc2)c(-c2ccccc2)c(-c2ccc(F)cc2)n1CCC(O)CC(O)CC(=O)O (centres undefined) [atorvastatin] | 0.866 ± 0.015
39 | CCC1(O)CC2CN(CCc3c([nH]c4ccccc34)C(C(=O)OC)(c3cc4c(cc3OC)N(C)C3C(O)(C(=O)OC)C(OC(C)=O)C5(CC)C=CCN6CCC43C65)C2)C1.O=S(=O)(O)O (centres undefined) [Vinblastine sulfate] | 0.655 ± 0.084
